According to ChEMBL document CHEMBL3988442, “University of Dundee, Small-Polar-MMV Screening Library” (2021):
For some of these results: Measured potencies and affinities stand elsewhere.

Experiments:
Design in all cases: scale not given: direction of the effect not stated beside the values
[1] = target: Protein translocase subunit SecA (Escherichia coli (strain K12)) (UniProt P10408); test: Assay to Identify E. coli SecA ATPase Inhibitors; format: functional; conditions: 30 µM
[2] = target: T1, Ubiquitin-activating enzyme e1, putative (Leishmania donovani (strain BPK282A1)) (UniProt E9BSI1); test: Leishmania donovani Ubiquitin Activating Enzyme (LdE1); format: functional; conditions: 30 µM
T1 sequence (whole entry): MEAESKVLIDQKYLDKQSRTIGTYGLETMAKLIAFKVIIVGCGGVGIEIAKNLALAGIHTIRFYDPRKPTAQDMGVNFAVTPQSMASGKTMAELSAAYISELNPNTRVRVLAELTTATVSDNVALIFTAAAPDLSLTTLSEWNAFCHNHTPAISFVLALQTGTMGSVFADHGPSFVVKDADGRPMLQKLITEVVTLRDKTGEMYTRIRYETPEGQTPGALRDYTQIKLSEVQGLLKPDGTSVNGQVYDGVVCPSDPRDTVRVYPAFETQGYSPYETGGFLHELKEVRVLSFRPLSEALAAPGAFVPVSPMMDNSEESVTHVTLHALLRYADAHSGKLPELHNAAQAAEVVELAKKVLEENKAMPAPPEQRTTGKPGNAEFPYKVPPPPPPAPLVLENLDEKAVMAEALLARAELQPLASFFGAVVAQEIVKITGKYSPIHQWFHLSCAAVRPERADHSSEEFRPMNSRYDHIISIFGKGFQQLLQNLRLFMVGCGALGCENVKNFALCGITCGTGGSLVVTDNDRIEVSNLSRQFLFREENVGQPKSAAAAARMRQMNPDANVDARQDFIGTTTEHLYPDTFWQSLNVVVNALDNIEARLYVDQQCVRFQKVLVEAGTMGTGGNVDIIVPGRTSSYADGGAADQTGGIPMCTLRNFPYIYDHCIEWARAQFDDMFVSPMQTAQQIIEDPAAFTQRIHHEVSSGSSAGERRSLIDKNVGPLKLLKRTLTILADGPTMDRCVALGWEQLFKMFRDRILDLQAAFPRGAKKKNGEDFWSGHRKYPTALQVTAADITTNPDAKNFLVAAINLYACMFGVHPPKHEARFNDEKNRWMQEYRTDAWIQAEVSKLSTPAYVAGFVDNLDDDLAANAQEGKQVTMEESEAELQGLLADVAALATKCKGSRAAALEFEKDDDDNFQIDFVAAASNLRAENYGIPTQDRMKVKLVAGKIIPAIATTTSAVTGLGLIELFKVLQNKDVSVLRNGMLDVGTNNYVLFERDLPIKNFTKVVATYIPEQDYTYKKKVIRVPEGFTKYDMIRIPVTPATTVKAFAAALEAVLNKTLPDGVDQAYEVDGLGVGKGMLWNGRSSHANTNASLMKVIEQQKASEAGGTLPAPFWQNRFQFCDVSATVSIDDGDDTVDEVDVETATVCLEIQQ

[3] = target: AMP-activated protein kinase, AMPK (Homo sapiens) (UniProt P54646+O43741+P54619+Q9UGJ0+Q9Y478+Q13131+Q9UGI9); test: AMP-dependent Kinase enzyme assay. An in vitro enzyme assay that detects ADP turnover that is directly proportional to AMPK activity. This uses naive AMPK that is activated during the assay with MK-8722; format: functional; conditions: 30 µM
[4] = target: Sialic acid-binding Ig-like lectin 9 (Homo sapiens) (UniProt Q9Y336); test: Hs-Siglec9 ALPHAscreen SOP 20170721; conditions: 10 µM
Trypanosoma cruzi = test: Trypanosoma cruzi phosphomannomutase and mannose-1-phosphate guanylyltransferase assay; format: functional; conditions: 10 µM
[5] = target: T2, Arginase-2, mitochondrial (Homo sapiens) (UniProt P78540); test: in vitro enzyme assay to detect the production of urea directly proportional to the activity of Arginase II; format: functional; conditions: 33.3 µM; further: in the data most compounds retested in dose-response had high values
T2 sequence (whole entry): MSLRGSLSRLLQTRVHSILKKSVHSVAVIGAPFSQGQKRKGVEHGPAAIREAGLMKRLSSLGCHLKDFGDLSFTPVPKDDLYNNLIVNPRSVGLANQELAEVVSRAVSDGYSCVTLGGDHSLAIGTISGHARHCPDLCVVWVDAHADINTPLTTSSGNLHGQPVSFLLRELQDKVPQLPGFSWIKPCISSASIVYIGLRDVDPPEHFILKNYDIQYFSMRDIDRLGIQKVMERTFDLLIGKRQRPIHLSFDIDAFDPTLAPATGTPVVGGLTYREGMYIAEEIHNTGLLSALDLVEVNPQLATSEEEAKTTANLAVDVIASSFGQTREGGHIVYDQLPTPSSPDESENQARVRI

[6] = target: T3, Proteasome subunit beta (Trypanosoma cruzi) (UniProt O96673); test: Trypanosoma cruzi proteasome chymotrypsin-like activity (TcProtChymo) assay.; further: in the data most compounds retested in dose-response had high values; format: functional; conditions: 9.37 µM
T3 sequence (whole entry): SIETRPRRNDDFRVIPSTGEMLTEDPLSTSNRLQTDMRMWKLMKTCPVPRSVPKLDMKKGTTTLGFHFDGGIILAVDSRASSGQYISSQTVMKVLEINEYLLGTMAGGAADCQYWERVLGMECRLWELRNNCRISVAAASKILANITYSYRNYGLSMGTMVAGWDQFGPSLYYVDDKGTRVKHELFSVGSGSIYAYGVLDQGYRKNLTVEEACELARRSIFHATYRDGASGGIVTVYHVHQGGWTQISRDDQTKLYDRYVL

Homo sapiens = species on record: Homo sapiens; test: To identify inhibition of the IFN signalling (Jak-Stat) pathway via expression of an eGFP reporter gene under the control of an IFN-stimulated response element (ISRE) containing MxA promoter.; format: functional; conditions: 30 µM
[7] = target: T4, Tyrosyl-tRNA synthetase, putative (Trypanosoma cruzi (strain CL Brener)) (UniProt Q4DSP6); test: Trypanosoma cruzi tyrosyl tRNA synthetase (TcYRS) _High Tyrosine SOP; format: functional; conditions: 30 µM; further: in the data most compounds retested in dose-response had high values
T4 sequence (whole entry): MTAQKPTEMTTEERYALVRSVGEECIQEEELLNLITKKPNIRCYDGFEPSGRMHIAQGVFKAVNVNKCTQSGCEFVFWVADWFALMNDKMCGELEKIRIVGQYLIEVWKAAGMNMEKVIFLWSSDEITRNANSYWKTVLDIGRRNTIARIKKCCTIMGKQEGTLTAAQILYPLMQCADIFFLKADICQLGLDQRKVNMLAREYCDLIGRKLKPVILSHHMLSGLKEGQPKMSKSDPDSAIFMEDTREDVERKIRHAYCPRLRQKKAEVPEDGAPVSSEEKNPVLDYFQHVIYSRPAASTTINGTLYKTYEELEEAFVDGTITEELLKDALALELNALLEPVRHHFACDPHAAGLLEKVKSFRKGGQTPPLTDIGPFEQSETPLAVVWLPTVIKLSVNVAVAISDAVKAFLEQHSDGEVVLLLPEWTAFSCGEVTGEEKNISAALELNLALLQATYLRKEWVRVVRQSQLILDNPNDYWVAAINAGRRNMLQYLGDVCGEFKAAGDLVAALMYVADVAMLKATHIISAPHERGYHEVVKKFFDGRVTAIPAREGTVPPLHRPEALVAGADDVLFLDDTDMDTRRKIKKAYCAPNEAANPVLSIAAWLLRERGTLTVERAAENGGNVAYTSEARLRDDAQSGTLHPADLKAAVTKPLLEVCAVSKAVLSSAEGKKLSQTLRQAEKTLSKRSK

[8] = target: T4, Tyrosyl-tRNA synthetase, putative (Trypanosoma cruzi (strain CL Brener)); test: Trypanosoma cruzi tyrosyl tRNA synthetase (TcYRS) SOP; format: functional; conditions: 30 µM
[9] = target: Chromo domain-containing protein 1 (Saccharomyces cerevisiae (strain ATCC 204508 / S288c) (Baker's yeast)) (UniProt P32657); test: ScCHD-1 Enzyme Inhibition Assay; format: functional; conditions: 30 µM; further: in the data most compounds retested in dose-response had high values
Chromo domain-containing protein 1 (Saccharomyces cerevisiae (strain ATCC 204508 / S288c) (Baker's yeast)), sequence (P32657 whole entry, the tested form may be a part): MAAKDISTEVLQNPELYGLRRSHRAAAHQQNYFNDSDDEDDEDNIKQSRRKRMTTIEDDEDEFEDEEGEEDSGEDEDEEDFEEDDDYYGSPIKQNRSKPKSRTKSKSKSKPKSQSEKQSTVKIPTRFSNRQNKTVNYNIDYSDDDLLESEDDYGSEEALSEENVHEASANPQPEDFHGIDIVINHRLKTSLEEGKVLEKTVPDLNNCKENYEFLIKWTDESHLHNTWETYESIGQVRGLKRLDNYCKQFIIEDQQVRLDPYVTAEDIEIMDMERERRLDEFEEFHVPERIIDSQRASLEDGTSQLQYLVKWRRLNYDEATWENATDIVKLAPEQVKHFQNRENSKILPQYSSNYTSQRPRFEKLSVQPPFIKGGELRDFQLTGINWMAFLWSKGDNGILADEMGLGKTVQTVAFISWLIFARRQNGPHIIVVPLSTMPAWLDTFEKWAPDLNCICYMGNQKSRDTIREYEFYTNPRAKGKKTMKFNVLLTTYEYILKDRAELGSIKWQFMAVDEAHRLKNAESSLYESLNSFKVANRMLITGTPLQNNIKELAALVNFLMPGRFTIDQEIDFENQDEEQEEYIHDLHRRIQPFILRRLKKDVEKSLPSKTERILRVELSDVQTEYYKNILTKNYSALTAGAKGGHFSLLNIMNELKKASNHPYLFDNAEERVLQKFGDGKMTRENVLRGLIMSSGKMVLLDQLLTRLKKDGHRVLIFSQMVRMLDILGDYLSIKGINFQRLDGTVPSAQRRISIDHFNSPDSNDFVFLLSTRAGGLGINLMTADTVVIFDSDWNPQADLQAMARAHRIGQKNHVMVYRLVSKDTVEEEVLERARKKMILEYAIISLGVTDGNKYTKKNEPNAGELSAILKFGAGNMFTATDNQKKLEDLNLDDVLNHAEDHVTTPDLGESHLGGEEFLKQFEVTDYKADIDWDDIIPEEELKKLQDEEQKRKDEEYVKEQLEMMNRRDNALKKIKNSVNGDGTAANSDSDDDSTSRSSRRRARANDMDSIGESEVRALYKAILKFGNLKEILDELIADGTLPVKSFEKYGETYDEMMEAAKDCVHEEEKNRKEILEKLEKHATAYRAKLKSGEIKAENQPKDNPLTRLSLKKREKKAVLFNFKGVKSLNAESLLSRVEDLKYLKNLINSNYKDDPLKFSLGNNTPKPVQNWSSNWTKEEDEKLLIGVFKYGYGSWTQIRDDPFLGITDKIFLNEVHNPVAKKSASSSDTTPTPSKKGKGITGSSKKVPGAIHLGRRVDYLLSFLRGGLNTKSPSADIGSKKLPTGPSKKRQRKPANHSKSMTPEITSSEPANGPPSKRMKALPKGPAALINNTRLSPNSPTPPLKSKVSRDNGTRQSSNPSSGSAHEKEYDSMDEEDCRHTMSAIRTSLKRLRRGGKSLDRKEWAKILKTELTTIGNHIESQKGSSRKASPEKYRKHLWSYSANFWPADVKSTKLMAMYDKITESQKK

Sialic acid-binding Ig-like lectin 9 (Homo sapiens), sequence (Q9Y336 whole entry): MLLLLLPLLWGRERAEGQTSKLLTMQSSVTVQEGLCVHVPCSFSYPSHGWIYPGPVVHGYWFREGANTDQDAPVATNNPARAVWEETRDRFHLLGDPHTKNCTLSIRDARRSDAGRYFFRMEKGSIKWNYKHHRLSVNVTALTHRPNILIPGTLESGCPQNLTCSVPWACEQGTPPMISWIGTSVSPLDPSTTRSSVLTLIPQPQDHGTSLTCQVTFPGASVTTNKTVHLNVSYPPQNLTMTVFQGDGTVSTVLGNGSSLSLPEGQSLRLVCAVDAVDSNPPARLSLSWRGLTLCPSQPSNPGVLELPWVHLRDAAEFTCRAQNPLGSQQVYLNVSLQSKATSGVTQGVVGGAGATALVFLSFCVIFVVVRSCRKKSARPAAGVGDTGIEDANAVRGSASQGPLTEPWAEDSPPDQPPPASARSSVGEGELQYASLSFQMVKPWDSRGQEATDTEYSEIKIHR
Protein translocase subunit SecA (Escherichia coli (strain K12)), sequence (P10408 whole entry): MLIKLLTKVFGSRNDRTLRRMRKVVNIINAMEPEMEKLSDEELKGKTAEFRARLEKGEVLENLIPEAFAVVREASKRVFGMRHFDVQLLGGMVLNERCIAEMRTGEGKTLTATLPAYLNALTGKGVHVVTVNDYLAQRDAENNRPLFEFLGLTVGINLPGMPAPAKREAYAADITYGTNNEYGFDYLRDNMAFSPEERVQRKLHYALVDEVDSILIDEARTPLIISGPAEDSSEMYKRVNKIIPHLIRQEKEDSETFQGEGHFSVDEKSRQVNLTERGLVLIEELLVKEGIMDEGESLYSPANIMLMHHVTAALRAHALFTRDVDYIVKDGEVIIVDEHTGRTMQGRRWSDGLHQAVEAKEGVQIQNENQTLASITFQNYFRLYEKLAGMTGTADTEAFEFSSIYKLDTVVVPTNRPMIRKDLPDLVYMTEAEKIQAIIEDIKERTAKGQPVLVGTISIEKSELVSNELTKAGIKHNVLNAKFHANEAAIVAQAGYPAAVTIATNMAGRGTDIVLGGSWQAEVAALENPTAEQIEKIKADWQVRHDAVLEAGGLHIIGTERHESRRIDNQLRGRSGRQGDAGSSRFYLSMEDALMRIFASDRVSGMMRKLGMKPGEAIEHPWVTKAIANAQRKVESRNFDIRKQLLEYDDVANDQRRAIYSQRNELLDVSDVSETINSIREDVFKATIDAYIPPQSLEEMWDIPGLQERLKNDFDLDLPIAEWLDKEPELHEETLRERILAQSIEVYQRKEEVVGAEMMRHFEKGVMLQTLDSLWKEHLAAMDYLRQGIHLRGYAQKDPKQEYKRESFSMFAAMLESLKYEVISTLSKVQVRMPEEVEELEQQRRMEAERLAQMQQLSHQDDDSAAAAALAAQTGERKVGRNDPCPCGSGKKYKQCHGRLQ

SMILES | Percent Effect [1] [%] | Percent Effect [2] [%] | Percent Effect [3] [%] | Percent Effect [4] [%] | Percent Effect (Trypanosoma cruzi) [%] | Percent Effect [5] [%] | Percent Effect [6] [%] | Percent Effect (Homo sapiens) [%] | Percent Effect [7] [%] | Percent Effect [8] [%] | Percent Effect [9] [%]
CN(CCCOc1ccccc1)C(=O)CN1CCc2cncnc2C1 | -1.71 | 26.3 | -41.1 | 4.54 | 9.24 | -0.719 | 10.6 | -5.43 | 30.1 | 38.3 | -11.5
c1ccc2c(N3CCCCC3Cn3cncn3)ncnc2c1 (stereo not given) | -4.99 | 2.67 | -0.541 | 0.114 | -0.876 | 3.12 | 8.54 | 16.2 | 2.73 | 6.17 | -6.35
Cc1cnn(CC(C)NCc2csc(-c3cnn(C)c3)n2)c1 (stereo not given) | -0.0815 | 19 | -6.28 | -4.12 | -4.41 | 0.645 | 20.6 | 14 | 7.29 | -10.1 | -26.4
CC(=O)N1CCCC1c1cccc(Cc2ccc(F)cc2)n1 (stereo not given) | -4.97 | 5.33 | 10.8 | 3.6 | 5.91 | -0.233 | 5.37 | 15.6 | 4.25 | 8.97 | 1.18
CCCN1CCC(NC(=O)NCCc2nc(CC)c(C)s2)CC1 | -5.41 | 5.41 | -6.84 | 24.7 | 4.1 | 33.3 | 8.54 | -11.4 | 9.9 | 13.4 | -9.25
CN1CCN(C(=O)c2ccc(=O)n(C)c2)Cc2ccccc21 | -3.95 | -16.2 | -7.07 | 15.3 | 3.62 | -4.25 | 0.539 | 5.67 | 3.96 | 18.3 | -2.09
CC(C)(C)c1ccc(C2(C(=O)NCCCS(C)(=O)=O)CC2)cc1 | -2.57 | 7.79 | 1.11 | 4.51 | -7.77 | -1.38 | 7.16 | 0.292 | 1.07 | 6.17 | -0.462
COc1ncccc1NC(=O)NCC1CCS(=O)(=O)C1 (stereo not given) | -2.59 | 20.8 | -3.16 | 6.78 | -0.936 | -3.92 | 4.22 | -12.2 | 5.83 | 12.2 | -8.21
COc1ccc(OCc2sc(C3(O)CCCNCC3)nc2C)cc1 (stereo not given) | -4.47 | 9.46 | 3.29 | 4.34 | -1.58 | 3.48 | 4.52 | 2.06 | 3.23 | 6.49 | -17.3
COc1ccc(CN2CC[C@H]3[C@H]2CCN3C(=O)c2cnn(C)c2)cc1 | -0.777 | 13.5 | 4.48 | -12.3 | -3.23 | 2.87 | 12.2 | 9.65 | 1.08 | 7.69 | -5.75
CCc1nc(CCNC(=O)C2CCOC2)sc1C (stereo not given) | -4.95 | 8.11 | -4.04 | 10.6 | 1.76 | 3.75 | 5.5 | 9.42 | 6.93 | 8.54 | -0.947
CC(C)c1nnc(NC(=O)NCc2ccc(CO)c(F)c2)s1 | -5.17 | 11.4 | -2.17 | -0.945 | -1.95 | 3.66 | 11.8 | 26.1 | -5.21 | -2.53 | -11.2
COc1ccc(CN2C[C@@H]3OCCN(CC4CCCO4)[C@@H]3C2)cc1 (stereo not given in full) | -0.662 | 10.8 | 2.03 | -5.49 | 6.16 | -4.78 | 17.3 | 3.23 | 3.24 | 12.8 | 5.65
Cc1nccn1-c1cccc(C2CCCN(C3CCCCC3)C2)n1 (stereo not given) | -7.63 | -4.05 | 3.56 | -0.877 | 2.17 | 4.41 | 14.8 | 2.91 | 22.6 | 27.3 | -10.9
Cc1ccc(CN(C)C(=O)CN2CCCC2Cn2cccn2)o1 (stereo not given) | 0.121 | 2.7 | -3.95 | 12.4 | 5.99 | 0 | 1.9 | -5.92 | 2.65 | 7.32 | -4.66
CN(C)S(=O)(=O)N1CCC(Oc2ccc(C#N)cc2)CC1 | -1 | 1.39 | 2.51 | -6.53 | -6.12 | 1.77 | 16.8 | 17.2 | 2.1 | 2.56 | -0.203
CS(=O)(=O)CCNC(=O)C1(c2cccc(Cl)c2)CCCCC1 | -7.1 | -1.39 | 0.793 | -3.56 | -1.46 | -2.65 | 6.14 | 13.7 | -4.21 | -7.69 | -0.434
Cc1nc(N(C)C)nc2c1COCC21CCN(C(=O)NC(C)C)C1 (stereo not given) | -5.29 | 0 | -0.0672 | 2.32 | 2.15 | -2.08 | 4.82 | -1.11 | 0.99 | 18.3 | -4.61
Fc1ccccc1CN1C[C@@H](OCc2ccncc2)[C@H]2OCCC[C@H]21 | -4.8 | 10.4 | 6.84 | 10.2 | 4.62 | -13.8 | 5.49 | 6.56 | 7.53 | 16.1 | -1.04
Cc1ccc(NC(=O)c2cc(S(=O)(=O)N3CCCCC3)c[nH]2)cc1F | -2.47 | 5.2 | 59.4 | -11.2 | -5.03 | 5.81 | 6.61 | 4.38 | 5.29 | -21.8 | -9.19
